# Experimental data taken from paper PMC7862700, “An all-to-all approach to the identification of sequence-specific readers for epigenetic DNA modifications on cytosine”.
# Experiments:
# Assay in all cases: DAPPL (digital affinity profiling via proximity ligation, sequencing); 10 mM Tris-HCl pH 7.5, 50 mM NaCl, 1 mM DTT, 4% glycerol, room temperature, 30 min; GST-TFs on glutathione beads, 16-mer random dsDNA library, 0.1% formaldehyde crosslink after washing; high values mean tight binding
# Conditions in all cases: protein: recombinant; tags: N-terminal GST; dsDNA, one strand shown
# [1] = biological target: T1, ELK1 (Homo sapiens, UniProt P19419 1-428)
# T1 sequence: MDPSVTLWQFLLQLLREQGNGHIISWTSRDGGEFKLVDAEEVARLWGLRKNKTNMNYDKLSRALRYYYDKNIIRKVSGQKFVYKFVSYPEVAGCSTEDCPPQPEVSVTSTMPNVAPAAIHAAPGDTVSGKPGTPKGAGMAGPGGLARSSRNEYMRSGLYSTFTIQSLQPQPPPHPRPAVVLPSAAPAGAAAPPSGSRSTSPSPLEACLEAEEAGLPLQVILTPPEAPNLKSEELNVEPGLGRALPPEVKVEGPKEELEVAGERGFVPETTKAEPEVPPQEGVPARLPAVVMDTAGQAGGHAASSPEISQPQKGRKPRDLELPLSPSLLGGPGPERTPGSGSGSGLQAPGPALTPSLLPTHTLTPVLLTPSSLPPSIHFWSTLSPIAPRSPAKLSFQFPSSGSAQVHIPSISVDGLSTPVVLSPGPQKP
# Outline: (§1)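 Pools were built from human transcription factors expressed in yeast as GST fusions, captured on glutathione beads and DNA-barcoded, along with a tag-only sample. Incubation with 200 nmole of a 16-mer random double-stranded DNA library lasted 30 min at room temperature in Tris/NaCl/DTT/glycerol buffer, and was followed by washing, 0.1% formaldehyde crosslinking, proximity ligation, PCR amplification and Illumina NextSeq500 sequencing. Binding signal is the quotient of each hexamer's read frequency for a factor and its frequency for the tag-only sample.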
# [2] = biological target: T2, GABPA (Homo sapiens, UniProt Q06546 1-454)
# T2 sequence: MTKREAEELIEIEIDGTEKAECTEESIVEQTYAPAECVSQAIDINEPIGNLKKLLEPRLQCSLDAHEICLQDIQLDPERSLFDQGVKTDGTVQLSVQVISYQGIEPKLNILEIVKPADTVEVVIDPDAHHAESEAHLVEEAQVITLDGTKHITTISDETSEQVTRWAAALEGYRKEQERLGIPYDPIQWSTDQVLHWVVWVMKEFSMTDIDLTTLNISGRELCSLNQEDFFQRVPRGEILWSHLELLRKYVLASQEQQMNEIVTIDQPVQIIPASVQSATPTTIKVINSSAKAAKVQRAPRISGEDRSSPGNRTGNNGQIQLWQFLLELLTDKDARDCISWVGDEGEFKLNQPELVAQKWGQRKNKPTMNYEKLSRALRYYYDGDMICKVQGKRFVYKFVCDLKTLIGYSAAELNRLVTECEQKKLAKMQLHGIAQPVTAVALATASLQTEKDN
# Outline: as §1
# [3] = biological target: T3, ERG (Homo sapiens, UniProt P11308 1-479)
# T3 sequence: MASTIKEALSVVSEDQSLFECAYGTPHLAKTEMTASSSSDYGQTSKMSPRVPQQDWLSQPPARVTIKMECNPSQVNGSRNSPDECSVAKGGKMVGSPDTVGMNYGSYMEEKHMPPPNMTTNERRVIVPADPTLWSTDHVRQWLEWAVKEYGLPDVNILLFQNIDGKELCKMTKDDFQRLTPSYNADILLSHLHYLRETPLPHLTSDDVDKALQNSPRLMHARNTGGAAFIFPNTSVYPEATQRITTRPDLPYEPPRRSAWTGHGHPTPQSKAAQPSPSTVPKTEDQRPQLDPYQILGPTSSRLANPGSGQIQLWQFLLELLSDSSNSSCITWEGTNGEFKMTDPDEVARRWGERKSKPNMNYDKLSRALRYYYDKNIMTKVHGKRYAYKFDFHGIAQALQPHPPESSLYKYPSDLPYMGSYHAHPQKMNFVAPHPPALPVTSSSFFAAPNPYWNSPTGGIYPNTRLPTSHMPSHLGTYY
# Outline: as §1
# [4] = biological target: ELF1 (Homo sapiens, UniProt P32519 1-619)
# Outline: as §1
# [5] = biological target: T4, EHF (Homo sapiens, UniProt Q9NZC4 1-300)
# T4 sequence: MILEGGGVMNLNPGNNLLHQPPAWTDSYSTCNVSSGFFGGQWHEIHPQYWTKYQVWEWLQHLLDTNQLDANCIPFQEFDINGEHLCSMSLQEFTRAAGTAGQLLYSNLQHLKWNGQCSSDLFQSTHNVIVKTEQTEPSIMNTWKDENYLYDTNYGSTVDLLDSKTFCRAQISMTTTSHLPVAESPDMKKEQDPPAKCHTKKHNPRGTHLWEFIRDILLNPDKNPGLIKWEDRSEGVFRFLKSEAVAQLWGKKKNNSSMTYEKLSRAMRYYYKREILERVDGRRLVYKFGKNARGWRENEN
# Outline: as §1
# [6] = biological target: SPI1 (Homo sapiens, UniProt P17947 1-270)
# Outline: as §1
# [7] = biological target: SPIB (Homo sapiens, UniProt Q01892 1-262)
# Outline: as §1
# [8] = biological target: T5, FEV (Homo sapiens, UniProt Q99581 1-238)
# T5 sequence: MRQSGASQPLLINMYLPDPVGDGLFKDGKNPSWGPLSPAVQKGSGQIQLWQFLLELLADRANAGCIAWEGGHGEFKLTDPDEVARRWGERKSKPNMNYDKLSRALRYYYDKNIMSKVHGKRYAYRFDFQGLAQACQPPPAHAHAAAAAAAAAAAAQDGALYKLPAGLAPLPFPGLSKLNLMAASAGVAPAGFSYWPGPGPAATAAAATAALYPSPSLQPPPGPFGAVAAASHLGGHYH
# Outline: as §1
# [9] = biological target: ETV5 (Homo sapiens, UniProt P41161 1-510)
# Outline: as §1
# [10] = biological target: ELF4 (Homo sapiens, UniProt Q99607 1-663)
# Outline: as §1
# [11] = biological target: T6, ELK4 (Homo sapiens, UniProt P28324-2 1-405)
# T6 sequence: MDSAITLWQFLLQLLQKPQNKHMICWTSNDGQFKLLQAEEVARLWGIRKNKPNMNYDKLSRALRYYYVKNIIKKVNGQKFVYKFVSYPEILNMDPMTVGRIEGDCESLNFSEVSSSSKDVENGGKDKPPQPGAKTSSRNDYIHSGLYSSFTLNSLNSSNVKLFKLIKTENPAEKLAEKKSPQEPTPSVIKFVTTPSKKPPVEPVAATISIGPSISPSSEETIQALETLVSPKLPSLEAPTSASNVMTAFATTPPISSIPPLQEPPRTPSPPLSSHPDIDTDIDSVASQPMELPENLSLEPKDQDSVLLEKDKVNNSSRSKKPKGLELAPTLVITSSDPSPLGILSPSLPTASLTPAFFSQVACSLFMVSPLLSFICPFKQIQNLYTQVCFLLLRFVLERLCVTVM
# Outline: as §1
# [12] = biological target: T7, ELF3 (Homo sapiens, UniProt P78545 1-371)
# T7 sequence: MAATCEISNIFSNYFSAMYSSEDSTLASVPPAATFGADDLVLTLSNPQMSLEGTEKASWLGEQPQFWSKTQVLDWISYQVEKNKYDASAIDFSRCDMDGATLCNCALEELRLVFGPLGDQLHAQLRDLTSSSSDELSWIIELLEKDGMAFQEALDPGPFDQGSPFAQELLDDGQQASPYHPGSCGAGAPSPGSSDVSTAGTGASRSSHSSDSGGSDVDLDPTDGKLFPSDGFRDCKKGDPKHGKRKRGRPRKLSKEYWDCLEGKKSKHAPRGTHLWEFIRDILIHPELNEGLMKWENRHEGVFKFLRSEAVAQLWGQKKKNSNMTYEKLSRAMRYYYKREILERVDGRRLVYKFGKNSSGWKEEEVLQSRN
# Outline: as §1
# [13] = biological target: ETV1 (Homo sapiens, UniProt P50549 1-477)
# Outline: as §1
# [14] = biological target: T8, ERF (Homo sapiens, UniProt P50548 1-548)
# T8 sequence: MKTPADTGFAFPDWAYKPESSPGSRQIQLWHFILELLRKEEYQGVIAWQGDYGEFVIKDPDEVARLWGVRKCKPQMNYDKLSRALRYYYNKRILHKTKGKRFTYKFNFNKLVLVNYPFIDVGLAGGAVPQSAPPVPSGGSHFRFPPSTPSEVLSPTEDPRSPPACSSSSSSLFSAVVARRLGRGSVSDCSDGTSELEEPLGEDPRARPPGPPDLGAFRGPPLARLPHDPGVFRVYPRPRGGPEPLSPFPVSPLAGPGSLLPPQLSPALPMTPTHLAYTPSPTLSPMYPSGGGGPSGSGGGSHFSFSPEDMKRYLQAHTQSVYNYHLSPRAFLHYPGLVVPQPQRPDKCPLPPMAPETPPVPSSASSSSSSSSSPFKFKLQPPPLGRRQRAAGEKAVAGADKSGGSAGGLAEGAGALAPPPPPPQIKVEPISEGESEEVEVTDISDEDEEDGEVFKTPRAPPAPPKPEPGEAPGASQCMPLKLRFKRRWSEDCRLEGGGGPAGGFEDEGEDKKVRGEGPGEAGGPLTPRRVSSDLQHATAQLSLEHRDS
# Outline: as §1
# [15] = biological target: T9, ETV3L (Homo sapiens, UniProt Q6ZN32 1-361)
# T9 sequence: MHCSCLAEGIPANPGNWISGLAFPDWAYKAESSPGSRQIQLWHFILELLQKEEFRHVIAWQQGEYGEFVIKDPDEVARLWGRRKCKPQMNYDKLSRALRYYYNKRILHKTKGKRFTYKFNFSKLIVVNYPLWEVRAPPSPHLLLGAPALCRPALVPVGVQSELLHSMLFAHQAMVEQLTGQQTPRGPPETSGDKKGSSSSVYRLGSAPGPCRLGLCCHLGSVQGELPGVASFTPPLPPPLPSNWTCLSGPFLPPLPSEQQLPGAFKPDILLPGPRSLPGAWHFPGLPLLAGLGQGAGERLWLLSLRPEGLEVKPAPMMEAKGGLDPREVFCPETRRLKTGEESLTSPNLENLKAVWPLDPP
# Outline: as §1
# [16] = biological target: T10, ETS2 (Homo sapiens, UniProt P15036 1-469)
# T10 sequence: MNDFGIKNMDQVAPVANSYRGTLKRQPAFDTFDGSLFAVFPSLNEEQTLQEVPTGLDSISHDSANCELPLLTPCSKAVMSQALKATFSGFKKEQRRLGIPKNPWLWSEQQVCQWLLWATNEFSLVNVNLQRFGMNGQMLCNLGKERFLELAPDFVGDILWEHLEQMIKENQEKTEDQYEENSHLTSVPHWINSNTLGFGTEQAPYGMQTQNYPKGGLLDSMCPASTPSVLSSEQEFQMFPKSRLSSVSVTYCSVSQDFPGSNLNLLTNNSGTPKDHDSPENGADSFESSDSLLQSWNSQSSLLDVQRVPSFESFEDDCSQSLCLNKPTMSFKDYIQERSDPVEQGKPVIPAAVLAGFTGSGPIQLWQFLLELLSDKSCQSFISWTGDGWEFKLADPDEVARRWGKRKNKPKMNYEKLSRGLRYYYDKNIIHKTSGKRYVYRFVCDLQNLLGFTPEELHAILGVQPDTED
# Outline: as §1
# [17] = biological target: T11, SPDEF (Homo sapiens, UniProt O95238 1-335)
# T11 sequence: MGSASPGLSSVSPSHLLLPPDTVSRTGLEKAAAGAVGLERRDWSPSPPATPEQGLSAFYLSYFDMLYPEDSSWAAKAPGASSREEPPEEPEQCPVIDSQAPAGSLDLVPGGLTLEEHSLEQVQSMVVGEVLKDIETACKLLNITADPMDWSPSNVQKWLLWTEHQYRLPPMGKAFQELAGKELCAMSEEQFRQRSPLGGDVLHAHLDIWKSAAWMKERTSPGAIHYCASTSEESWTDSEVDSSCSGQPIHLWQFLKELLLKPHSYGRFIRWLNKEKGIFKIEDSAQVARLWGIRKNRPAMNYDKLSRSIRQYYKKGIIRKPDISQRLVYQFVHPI
# Outline: as §1
# [18] = biological target: T12, ETV3 (Homo sapiens, UniProt P41162-2 1-143)
# T12 sequence: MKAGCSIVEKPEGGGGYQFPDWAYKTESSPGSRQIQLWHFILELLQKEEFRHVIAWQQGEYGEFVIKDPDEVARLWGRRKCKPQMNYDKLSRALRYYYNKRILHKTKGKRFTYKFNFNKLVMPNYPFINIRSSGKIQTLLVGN
# Outline: as §1
# [19] = biological target: ETV6 (Homo sapiens, UniProt P41212 1-452)
# Outline: as §1
# ETV6, sequence (P41212 whole entry): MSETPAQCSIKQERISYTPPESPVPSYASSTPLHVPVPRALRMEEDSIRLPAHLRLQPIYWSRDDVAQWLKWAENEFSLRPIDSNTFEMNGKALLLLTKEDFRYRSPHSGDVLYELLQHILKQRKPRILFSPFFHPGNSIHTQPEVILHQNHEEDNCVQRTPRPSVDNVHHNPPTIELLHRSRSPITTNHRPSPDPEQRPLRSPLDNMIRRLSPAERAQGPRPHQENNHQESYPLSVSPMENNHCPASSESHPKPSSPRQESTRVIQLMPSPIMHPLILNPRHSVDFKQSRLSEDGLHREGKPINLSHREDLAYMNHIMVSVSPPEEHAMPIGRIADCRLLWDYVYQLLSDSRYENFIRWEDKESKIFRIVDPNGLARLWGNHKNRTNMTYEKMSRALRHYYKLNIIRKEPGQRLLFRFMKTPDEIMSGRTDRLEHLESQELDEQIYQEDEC
# ELF1, sequence (P32519 whole entry): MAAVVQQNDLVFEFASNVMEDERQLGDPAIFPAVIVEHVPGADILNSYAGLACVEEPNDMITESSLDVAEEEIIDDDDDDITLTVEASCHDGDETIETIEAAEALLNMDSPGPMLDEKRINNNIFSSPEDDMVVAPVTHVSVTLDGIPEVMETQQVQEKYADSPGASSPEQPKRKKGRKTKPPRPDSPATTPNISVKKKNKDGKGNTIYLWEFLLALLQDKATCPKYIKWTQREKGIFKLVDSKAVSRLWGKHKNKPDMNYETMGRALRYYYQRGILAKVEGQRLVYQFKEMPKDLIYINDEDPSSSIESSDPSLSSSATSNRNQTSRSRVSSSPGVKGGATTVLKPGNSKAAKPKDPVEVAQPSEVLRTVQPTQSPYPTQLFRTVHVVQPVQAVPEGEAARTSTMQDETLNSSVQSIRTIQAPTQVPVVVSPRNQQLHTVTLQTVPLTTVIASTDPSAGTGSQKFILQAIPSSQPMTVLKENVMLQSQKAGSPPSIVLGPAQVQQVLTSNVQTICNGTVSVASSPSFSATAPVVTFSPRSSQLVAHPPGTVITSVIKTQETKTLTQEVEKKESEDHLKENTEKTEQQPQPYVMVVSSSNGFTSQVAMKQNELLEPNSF
# ETV5, sequence (P41161 whole entry): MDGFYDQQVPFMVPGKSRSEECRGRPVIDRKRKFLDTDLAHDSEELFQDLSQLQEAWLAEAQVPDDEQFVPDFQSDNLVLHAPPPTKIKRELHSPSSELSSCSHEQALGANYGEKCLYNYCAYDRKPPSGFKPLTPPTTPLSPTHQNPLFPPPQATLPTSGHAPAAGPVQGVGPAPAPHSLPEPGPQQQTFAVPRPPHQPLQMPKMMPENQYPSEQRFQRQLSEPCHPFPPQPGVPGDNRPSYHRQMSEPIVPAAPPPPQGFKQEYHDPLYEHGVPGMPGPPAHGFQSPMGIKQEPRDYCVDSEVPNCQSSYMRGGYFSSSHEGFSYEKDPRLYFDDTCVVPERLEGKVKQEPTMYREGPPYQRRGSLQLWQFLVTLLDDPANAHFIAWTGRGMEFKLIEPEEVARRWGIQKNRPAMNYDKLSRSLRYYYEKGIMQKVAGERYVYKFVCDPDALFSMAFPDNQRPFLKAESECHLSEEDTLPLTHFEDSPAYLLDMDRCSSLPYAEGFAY
# ETV1, sequence (P50549 whole entry): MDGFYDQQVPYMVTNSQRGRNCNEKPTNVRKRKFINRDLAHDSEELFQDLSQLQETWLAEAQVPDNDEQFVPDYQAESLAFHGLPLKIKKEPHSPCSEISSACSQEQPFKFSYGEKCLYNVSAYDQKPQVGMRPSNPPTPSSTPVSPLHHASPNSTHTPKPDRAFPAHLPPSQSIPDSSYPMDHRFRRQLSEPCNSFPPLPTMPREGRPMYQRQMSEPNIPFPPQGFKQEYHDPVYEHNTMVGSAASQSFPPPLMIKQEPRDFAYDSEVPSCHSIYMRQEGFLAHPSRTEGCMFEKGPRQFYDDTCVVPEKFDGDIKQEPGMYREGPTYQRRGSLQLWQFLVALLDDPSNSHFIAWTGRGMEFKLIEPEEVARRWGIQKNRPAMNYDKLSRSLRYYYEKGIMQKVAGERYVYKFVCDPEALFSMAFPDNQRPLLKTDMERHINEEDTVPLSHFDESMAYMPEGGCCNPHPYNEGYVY
# ELF4, sequence (Q99607 whole entry): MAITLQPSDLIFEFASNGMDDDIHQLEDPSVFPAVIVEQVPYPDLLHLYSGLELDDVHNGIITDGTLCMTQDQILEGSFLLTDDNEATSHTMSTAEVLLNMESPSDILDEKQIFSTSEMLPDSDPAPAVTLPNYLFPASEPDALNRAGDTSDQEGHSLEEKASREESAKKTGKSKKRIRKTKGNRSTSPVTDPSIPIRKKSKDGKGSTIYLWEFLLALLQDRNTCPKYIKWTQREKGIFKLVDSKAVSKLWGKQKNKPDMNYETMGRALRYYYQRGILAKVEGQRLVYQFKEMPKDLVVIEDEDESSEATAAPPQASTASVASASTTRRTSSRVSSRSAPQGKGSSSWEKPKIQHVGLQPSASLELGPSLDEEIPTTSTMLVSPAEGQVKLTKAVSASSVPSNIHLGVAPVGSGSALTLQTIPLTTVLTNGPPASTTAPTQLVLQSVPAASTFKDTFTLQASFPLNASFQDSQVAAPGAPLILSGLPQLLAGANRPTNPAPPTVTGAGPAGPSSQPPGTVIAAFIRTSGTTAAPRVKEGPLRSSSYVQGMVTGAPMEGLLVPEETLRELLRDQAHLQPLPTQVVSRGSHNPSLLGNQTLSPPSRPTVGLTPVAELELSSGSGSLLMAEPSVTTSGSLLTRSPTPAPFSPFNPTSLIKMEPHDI
# SPIB, sequence (Q01892 whole entry): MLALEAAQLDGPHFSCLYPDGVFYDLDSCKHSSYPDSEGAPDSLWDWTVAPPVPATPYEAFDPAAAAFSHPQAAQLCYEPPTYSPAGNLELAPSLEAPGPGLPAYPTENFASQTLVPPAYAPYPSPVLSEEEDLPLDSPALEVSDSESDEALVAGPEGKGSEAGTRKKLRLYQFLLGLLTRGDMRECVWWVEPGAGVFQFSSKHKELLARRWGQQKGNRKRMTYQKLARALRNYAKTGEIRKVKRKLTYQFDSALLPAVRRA
sequence,measurement,setting,value
CTAGCG,binding signal,[1],"1.12 fold enrichment (6-mer frequency, TF over GST control)"
same,binding signal,[2],"1.32 fold enrichment (6-mer frequency, TF over GST control)"
same,binding signal,[3],"1.19 fold enrichment (6-mer frequency, TF over GST control)"
same,binding signal,[4],"1.11 fold enrichment (6-mer frequency, TF over GST control)"
same,binding signal,[5],"1.18 fold enrichment (6-mer frequency, TF over GST control)"
same,binding signal,[6],"1.15 fold enrichment (6-mer frequency, TF over GST control)"
same,binding signal,[7],"1.17 fold enrichment (6-mer frequency, TF over GST control)"
same,binding signal,[8],"1.15 fold enrichment (6-mer frequency, TF over GST control)"
same,binding signal,[9],"1.22 fold enrichment (6-mer frequency, TF over GST control)"
same,binding signal,[10],"1.1 fold enrichment (6-mer frequency, TF over GST control)"
same,binding signal,[11],"1.16 fold enrichment (6-mer frequency, TF over GST control)"
same,binding signal,[12],"1.05 fold enrichment (6-mer frequency, TF over GST control)"
same,binding signal,[13],"1.17 fold enrichment (6-mer frequency, TF over GST control)"
same,binding signal,[14],"1.31 fold enrichment (6-mer frequency, TF over GST control)"
same,binding signal,[15],"1.07 fold enrichment (6-mer frequency, TF over GST control)"
same,binding signal,[16],"1.18 fold enrichment (6-mer frequency, TF over GST control)"
same,binding signal,[17],"1.1 fold enrichment (6-mer frequency, TF over GST control)"
same,binding signal,[18],"1.15 fold enrichment (6-mer frequency, TF over GST control)"
same,binding signal,[19],"1.08 fold enrichment (6-mer frequency, TF over GST control)"
